Bioassay records: PubChem, The Scripps Research Institute Molecular Screening Center
pPAFAH FP inh: inhibitors of human plasma PAF acetylhydrolase (pPAFAH) | recombinant pPAFAH, FP-rhodamine probe fluorescence polarization | Q13093 | inhibition, % at 3.39 µM | actives 1.5% (n = 330,000);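 active = inhibition above the mean inhibition across the screen plus 3 SD, cut at about 25% in these data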;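 note: inhibitors block binding of the rhodamine activity-based probe so polarization drops; 0% = enzyme with DMSO and 100% = wells lacking pPAFAH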
PAFAH1B3 FP inh: PAFAH1B3 (human) inhibition. recombinant PAFAH1B3, FP-rhodamine probe, fluorescence polarization. inhibition, % at 3.39 µM. actives 0.28% (n = 340,000). AID 492972;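 active = inhibition above the screen-wide average of all tested compounds plus 3 SD, cut at about 25% in these data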;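 note: 0% = enzyme with DMSO only and 100% = wells lacking PAFAH1B3 protein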
PP1 inh: PP1-alpha (human) inhibition in PP5 counter-screen | AID 2235 | P62136 | purified PP1alpha, OMFP fluorescence | inhibition, % at 6.7 µM | actives 0.9% (n = 320,000);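 active = inhibition above the mean inhibition of all tested compounds plus 3 SD, computed separately for each screening campaign, cut at about 15% in these data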
PP5 inh: blocks human protein phosphatase 5 activity. P53041. purified PP5c, OMFP substrate fluorescence. inhibition, % at 6.7 µM. actives 0.18% (n = 320,000);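 active = inhibition above the campaign's mean inhibition across all tested compounds plus 3 SD, cut at about 9.5% in these data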;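 note: 0% = DMSO only and 100% = 100 µM cantharidin control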
Target sequence (P53041 whole entry, looked up): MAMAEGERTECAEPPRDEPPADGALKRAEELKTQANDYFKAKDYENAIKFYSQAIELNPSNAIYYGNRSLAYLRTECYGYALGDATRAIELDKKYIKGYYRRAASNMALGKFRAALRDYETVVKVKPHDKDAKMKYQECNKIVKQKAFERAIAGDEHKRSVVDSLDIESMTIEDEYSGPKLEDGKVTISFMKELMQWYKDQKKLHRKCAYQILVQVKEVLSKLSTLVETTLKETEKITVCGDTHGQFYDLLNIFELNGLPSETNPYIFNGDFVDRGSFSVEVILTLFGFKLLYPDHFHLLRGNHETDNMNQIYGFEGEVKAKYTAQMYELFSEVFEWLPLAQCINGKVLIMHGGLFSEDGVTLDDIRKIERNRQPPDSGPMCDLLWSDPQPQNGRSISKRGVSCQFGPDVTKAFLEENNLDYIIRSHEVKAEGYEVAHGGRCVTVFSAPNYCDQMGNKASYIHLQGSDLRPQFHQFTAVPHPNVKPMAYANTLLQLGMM
PAFAH2 inh: inhibitors of human PAFAH2; Q99487; recombinant PAFAH2, FP-rhodamine activity probe, fluorescence polarization; inhibition, % at 3.39 µM; actives 0.99% (n = 340,000); AID 492956;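 active = inhibition above the mean over all tested compounds plus 3 SD, cut at about 30% in these data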;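 note: inhibitors block probe labeling of enzyme so polarization drops; 0% = enzyme with DMSO and 100% = wells lacking PAFAH2 protein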
PAFAH1B2 inh: PAFAH1B2 (human) inhibition; P68402; recombinant PAFAH1B2, FP-rhodamine activity probe, fluorescence polarization; inhibition, % at 3.39 µM; actives 1.2% (n = 340,000);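 active = inhibition above the mean of all tested compounds plus 3 SD, cut at about 24% in these data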;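 note: 0% = enzyme with DMSO and 100% = wells lacking PAFAH1B2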
Target sequence (P68402 whole entry, looked up): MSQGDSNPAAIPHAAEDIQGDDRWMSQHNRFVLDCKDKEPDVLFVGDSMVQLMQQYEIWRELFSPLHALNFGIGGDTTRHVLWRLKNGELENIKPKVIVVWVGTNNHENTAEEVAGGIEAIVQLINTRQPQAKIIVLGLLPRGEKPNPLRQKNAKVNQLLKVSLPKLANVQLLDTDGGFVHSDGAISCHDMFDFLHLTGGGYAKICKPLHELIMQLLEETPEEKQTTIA
PP5 inh confirm: confirmation of human PP5 phosphatase inhibitors; Purified PP5, fluorogenic phosphatase substrate, fluorescence; shares compounds with PP5 inh; inhibition, % at 6.7 µM; AID 2331; actives 22% (n = 460); in the data active = inhibition above about 9.5%
PP1 inh counter: inhibits human PP1 phosphatase in PP5 counter-screen. shares compounds with PP5 inh. PP1 enzyme, fluorescent phosphatase substrate. inhibition, % at 6.7 µM. actives 4% (n = 460). AID 2355; in the data active = inhibition above about 16%
PP1 inh confirm: confirmation of human PP1 phosphatase inhibitors | AID 2358 | actives 52% (n = 1,900) | purified PP1alpha, OMFP substrate fluorescence | inhibition, % at 6.7 µM | shares compounds with PP1 inh;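 active = mean PP1 inhibition above a set limit taken from the earlier primary screen, cut at about 15% in these data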
PP5 counter: PP5 phosphatase inhibition, counter-screen for PP1 inhibitors | shares compounds with PP1 inh | purified PP5c, OMFP fluorescence | inhibition, % at 6.7 µM | actives 4% (n = 1,900) | AID 2360;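 active = mean PP5 inhibition over triplicate wells above about 9.5% taken from the earlier PP1 screen, limit read from the data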
PAFAH1B3 confirm: confirmation of human PAFAH1B3 inhibitors; shares compounds with PAFAH1B3 FP inh; recombinant PAFAH1B3, FP-Rh activity-based probe, fluorescence polarization; inhibition, % at 3.39 µM; actives 30% (n = 390);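 active = average inhibition over triplicate runs above the hit cutoff set in the earlier primary screen, cut at about 25% in these data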;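 note: 0% = enzyme with DMSO and 100% = wells lacking PAFAH1B3 protein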
Starred values were filed as active, the others as inactive; · = no result given. The list is not random: actives were taken first. Their share in the collection is about 3.4%.

SMILES | pPAFAH FP inh | PAFAH1B3 FP inh | PP1 inh | PP5 inh | PAFAH2 inh | PAFAH1B2 inh | PP1 inh confirm | PP5 counter | others
c1ccc(Cn2ccnc2)cc1 | -0.7 | 0.9 | -3.1 | -0.5 | -2.8 | 2.8 | · | ·
CCCCCn1c(=O)c(C(=O)Nc2ccccc2C)c(O)c2ccccc21 | 5.3 | 7.2 | -2.1 | 2.3 | -0.1 | -0.7 | · | ·
COc1ccc(OC)c(N2C(=O)/C(=C/c3ccco3)C(=O)NC2=S)c1 | 87.1* | · | 68.2* | -0.5 | · | · | 16.7* | -4.3
Cn1c(O)c(C2=NN(C(=O)CCl)C(c3ccccc3)C2)c(=O)n(C)c1=O (centres undefined) | 4.2 | 5.2 | -2.3 | -1.6 | 4.3 | 0.8 | · | ·
CCCCn1c(=O)c(C(=O)Nc2ncccc2C)c(O)c2ccccc21 | 3.1 | 1.3 | 27.9* | 1.7 | -4.3 | 1.3 | 26.2* | -1.4
Clc1ccc(COC(Cn2ccnc2)c2ccc(Cl)cc2Cl)cc1 (centres undefined) | 6.0 | 10.0 | 29.0* | 2.1 | -7.2 | 4.9 | 19.8* | 1.7
Clc1ccc(C(c2ccc(Cl)cc2)n2cc[n+](CC(OCc3ccc(Cl)cc3Cl)c3ccc(Cl)cc3Cl)c2)cc1 (centres undefined) | 12.7 | 2.5 | 52.2* | 4.8 | 3.3 | 2.4 | 35.2* | 9.1
CC1Oc2cc3c(-c4c(O)cc(O)c5c(O)c6c(cc45)OC(C)C(C)C6=O)c(O)cc(O)c3c(O)c2C(=O)C1C (centres undefined) | 91.2* | 60.4* | 56.6* | 5.3 | 46.0* | 51.9* | 25.5* | 2.2
COC(=O)C1=C(c2ccc(OC(F)(F)F)cc2)C[C@@H]2CC[C@H]1N2C(=O)NCCOc1ccccc1 | 6.7 | 7.3 | 3.2 | 8.1 | 4.9 | 5.4 | · | ·
CN1CC[C@@]2(C)c3cc(O)ccc3N(C)C2O1 (some centres undefined) | 1.9 | 11.6 | 3.3 | 13.7* | 2.1 | 7.0 | · | · | PP5 inh confirm=25.7*;PP1 inh counter=5.1
CC(=O)N1CN2CN(C1)CN(C(C)=O)C2 | 1.3 | 5.3 | -5.4 | -0.4 | 5.9 | 2.2 | · | ·
COc1ccc(OC)c(CC(=O)N(C)C2CCCN(Cc3ccccc3F)C2)c1 (centres undefined) | -1.7 | 7.6 | -0.6 | -0.3 | 6.0 | 1.2 | · | ·
O=C1NC(=S)N(c2ccc(F)cc2)C(=O)/C1=C/c1ccco1 | 83.1* | · | 40.4* | 0.3 | · | · | 68.0* | 1.3
CN1C(=O)N(C)C(=O)C2(Cc3cc(N)ccc3N3CCN(c4ccccc4F)CC32)C1=O (centres undefined) | 17.1 | · | 23.1* | 1.7 | · | · | 31.9* | 1.4
COc1ccc(Cn2c(N)c(C(=O)NCc3ccco3)c3nc4ccccc4nc32)cc1OC | 7.3 | 7.1 | 6.6 | 11.7* | -14.4 | -5.5 | · | · | PP5 inh confirm=44.3*;PP1 inh counter=10.0
COCCCNC(=O)c1c(N)n(Cc2ccco2)c2nc3ccccc3nc12 | 11.7 | · | -2.4 | -0.3 | · | · | · | ·
N=Cc1c(O)n(-c2ccc(C34CC5CC(CC(C5)C3)C4)cc2)c(=O)[nH]c1=O | 17.4 | -6.8 | 20.0* | 4.8 | 0.8 | 20.2 | 21.8* | 4.5
CC(C)CNC(=O)c1c(N)n(Cc2ccc3c(c2)OCO3)c2nc3ccccc3nc12 | 5.8 | 12.0 | 7.0 | 12.4* | 13.0 | 9.1 | · | · | PP5 inh confirm=21.4*;PP1 inh counter=2.8
O=c1[nH]c(O)c(/C=C2/C=CC(c3cc(Cl)ccc3Cl)=N2)c(=O)[nH]1 | 9.9 | 47.6* | 19.1* | -2.2 | 23.3 | 76.4* | 47.3* | -5.5
CCCCCCn1c(=O)c(C(=O)Nc2ncccc2C)c(O)c2ccccc21 | 12.4 | 3.4 | 25.6* | 5.3 | 5.3 | -3.4 | 18.4* | -1.9
CCCC(=O)c1ccc(CP(=O)(OCC)OCC)o1 | -1.5 | -1.1 | -4.2 | 0.8 | 1.1 | -0.1 | · | ·
O=c1[nH]c(=S)n(Cc2ccco2)c(O)c1C=NCc1cccs1 | 13.2 | 3.2 | 8.0 | 3.3 | 14.8 | -1.2 | · | ·
CCCCn1c(=O)c(C(=O)Nc2ccccc2)c(O)c2ccccc21 | 1.3 | 6.1 | -1.7 | 1.8 | 3.6 | 3.2 | · | ·
CCC(C)/C=C(C)/C=C/C1=CC2=C(Cl)C(=O)C(C)(OC(C)=O)C(=O)C2=CO1 (centres undefined) | 32.2* | 17.1 | 0.6 | 12.2* | 22.3 | 20.6 | · | · | PP5 inh confirm=7.4;PP1 inh counter=6.2
CCOC(=O)c1c(NS(=O)(=O)c2ccccc2)n(CCCOC)c2nc3ccccc3nc12 | 9.2 | 27.5* | 2.0 | 10.7* | -1.7 | 14.2 | · | · | PP5 inh confirm=9.9*;PP1 inh counter=-0.5;PAFAH1B3 confirm=10.2
SMILES | pPAFAH FP inh | PAFAH1B3 FP inh | PP1 inh | PP5 inh | PAFAH2 inh | PAFAH1B2 inh | PP1 inh confirm | PP5 counter | others
Cn1c(O)c(C2=NNC(c3ccc(Cl)cc3)C2)c(=O)n(C)c1=O (centres undefined) | 15.8 | -2.4 | 1.7 | 2.3 | -1.8 | 6.7 | · | ·
COC(=O)C1=C(c2ccc(F)cc2OCc2ccccc2)C[C@@H]2CC[C@H]1N2C(=O)NCc1ccc(C)cc1 | -4.8 | 0.9 | 11.7 | 1.2 | 2.9 | 1.5 | · | ·
Cc1ccc2c(c1)[C@@H]1CN(C)CC[C@@H]1N2C(=O)Nc1cccc(C(F)(F)F)c1 | 1.4 | -9.1 | 0.9 | 2.3 | 1.7 | 3.1 | · | ·
CCN1C(=O)N(CC)C(=O)C2(Cc3ccccc3N3CCN(c4ccccc4)CC32)C1=O (centres undefined) | -2.3 | · | -1.2 | -0.3 | · | · | · | ·
CCOS(C)(=O)=O | -0.1 | 5.5 | -0.2 | 0.7 | -0.5 | 1.8 | · | ·
Clc1ccc(CSC(Cn2ccnc2)c2ccc(Cl)cc2Cl)cc1 (centres undefined) | 1.0 | 13.6 | 26.5* | 5.4 | -1.8 | 18.2 | 20.1* | 3.2
Cc1ccc2c(c1)C1CN(C)CCC1N2C(=O)c1cn(-c2ccccc2)nc1-c1ccccc1 (centres undefined) | 0.5 | 12.8 | 6.6 | 4.3 | 6.8 | -1.4 | · | ·
Cc1ccccc1N1CCN(C2CCCN(C(=O)COc3ccccc3)C2)CC1 (centres undefined) | -1.0 | -1.6 | -1.6 | 4.3 | -2.2 | 2.0 | · | ·
COC(=O)C1=C(c2ccc(OC(F)(F)F)cc2)C[C@@H]2CC[C@H]1N2C(=O)NCCOc1ccccc1Cl | -2.2 | 13.1 | 8.9 | 11.1* | 4.2 | 6.1 | · | · | PP5 inh confirm=6.3;PP1 inh counter=4.2
O=C(NCc1ccc(C(=O)N2CCC3(CC2)OCCO3)cc1)c1cccc(Br)c1 | 6.6 | 10.5 | -5.3 | -1.9 | 5.3 | 6.4 | · | ·
